According to PubChem BioAssay AID1981 (Southern Research Specialized Biocontainment Screening …, 2009):
Out of some 2,200 compounds screened, about 480 (22%) were called active. The rule behind the calls is not given here. Only a sample is shown. Results with a measured potency or affinity are listed apart.

Experiment: S. Typhimurium GFP fluorescence modified counterscreen for PhoP regulon inhibitor project dose response (AID 1981)
Conditions: 4 h; series mostly up to 150 µM
With COc1ccc(/C=C2\CN(Cc3ccccc3)C/C(=C\c3ccc(OC)cc3)C2=O)cc1 the outcome was “inactive”.
With Cc1cccc(C)c1NC(=O)CSc1nnc(NC(=O)CN2CCOCC2)s1 the outcome was “inactive”.
With Cc1cc(C(=O)N/N=C/c2cccc([N+](=O)[O-])c2O)n[nH]1 the outcome was “inactive”.
For O=C(N/N=C/c1cccn1-c1ccc([N+](=O)[O-])cc1)C(O)c1ccccc1 (stereo unspecified), the outcome was “inactive”.
With Cc1cc(C(=O)N/N=C/C=C/c2ccc3c(c2)OCO3)n[nH]1 the outcome was “inactive”.
For CN(C)C(=O)c1cn(N(C)c2ncc(C(F)(F)F)cc2Cl)c(=O)c2ccccc12, the outcome was “inactive”.
In the case of Cc1ccc(-c2cc(-c3ccc(Cl)cc3)c(C#N)c(N)n2)o1, the outcome is reported as “inactive”.
For CC(=O)c1cccc(NC(=O)NCc2ccco2)c1, the outcome was “inactive”.
For Nc1nc(-c2ccc(Br)cc2)cs1, the outcome was “inactive”.
For COc1ccc(-c2cc(N3CCCC3)n3ncnc3n2)cc1, the outcome was “inactive”.
With Cc1ccccc1NC(=S)N(CCCN1CCOCC1)Cc1ccccn1 the outcome was “inactive”.
In the case of CCn1c(Cc2c(C)[nH]c3ccccc23)n[nH]c1=S, the outcome is reported as “inactive”.
With O=c1[nH]c2ccccc2n1C1=CCCC1 the outcome was “inactive”.
In the case of Cc1cccc(C)c1NC(=O)CCCSc1nnc(-c2ccc(Cl)cc2)n1-c1ccccc1, the outcome is reported as “inactive”.
In the case of COc1ccccc1-c1cc(C(=O)Nc2cc(C)nn2-c2ccccc2)no1, the outcome is reported as “inactive”.
For Cc1ccc(-n2nc(-c3ccc(N)cc3)cc2N)cc1, the outcome was “inactive”.
In the case of O=C(OCC(=O)c1ccccc1Cl)c1cnccn1, the outcome is reported as “inactive”.
In the case of O=C(c1cc2ncc(Br)cn2n1)N1CCOCC1, the outcome is reported as “inactive”.
For Cc1[nH]c2ccccc2c1C(O)CN1CCN(c2cccc(C(F)(F)F)c2)CC1 (stereo unspecified), the outcome was “inactive”.
With COc1cc(C2Nc3cccc4cccc(c34)N2)cc(OC)c1OC(C)=O the outcome was “inactive”.
With CC(=O)Oc1c2occc2cc2ccc(=O)oc12 the outcome was “inactive”.
With O=C(NCCNS(=O)(=O)c1cccc(C(F)(F)F)c1)c1cc(OCC(F)(F)F)ccc1OCC(F)(F)F the outcome was “inactive”.
For O=c1c(Br)c(Br)cnn1-c1ccccc1, the outcome was “inactive”.
For CCCOC(=O)C(C)n1cnc2sc(C)c(C)c2c1=O (stereo unspecified), the outcome was “inactive”.
With COc1ccc(C(=O)C(CO)Oc2ccccc2OC)cc1OC (stereo unspecified) the outcome was “inactive”.
With COc1ccc(OCCSc2nnc3sc4ccccc4n23)cc1 the outcome was “inactive”.
With COC(=O)Cn1c(C)nc2ccccc21 the outcome was “inactive”.
For Cc1ccc(OCc2nc3ccccc3[nH]2)cc1, the outcome was “inactive”.
With COc1ccccc1OCc1ccc(C(=O)N2CCN(C(=O)c3ccco3)CC2)cc1 the outcome was “inactive”.
For S=C(Nc1ccccc1)Nc1nc2ccccc2n1CCOc1ccc(Cl)cc1, the outcome was “inactive”.
In the case of Clc1ccc(OCCn2cnc3ccccc32)cc1, the outcome is reported as “inactive”.
With CCOC(=O)CCC(NC(=O)c1ccc(NCN2C(=O)CCC2=O)cc1)C(=O)OCC (stereo unspecified) the outcome was “inactive”.
For CC(=O)c1c(C)nc(-c2ccc(Cl)cc2)nc1N=CN(C)C, the outcome was “inactive”.
With Cc1cccc(C=Nc2ccc3c(c2)oc2ccccc23)c1O the outcome was “inactive”.
With CCc1cccc2c(C#N)cn(CC(=O)NCCOC)c12 the outcome was “inactive”.
With C/C(=N\n1nnnc1Nc1ccccc1)c1ccc(N)cc1 the outcome was “inactive”.
With Cc1ccc2c(c1)C(c1ccccc1)NCC(=O)N2 (stereo unspecified) the outcome was “inactive”.
For Cc1cc(C)nc(NC(=O)Cc2cccs2)n1, the outcome was “inactive”.
With Cc1cccc(OCC(=O)NNc2c3ccccc3nc3ccccc23)c1 the outcome was “inactive”.
In the case of COc1ccc(/C=C/C(=O)O)cc1COc1cccc(C)c1, the outcome is reported as “inactive”.
For C=CCN=C(NC#N)SCc1ccccc1Cl, the outcome was “inactive”.
With Cc1cc(C)c(NC(=O)COc2ccccc2C(=O)Nc2ccc3c(c2)oc2ccccc23)c(C)c1 the outcome was “inactive”.
With O=C1Nc2ccccc2/C1=C/c1cnc[nH]1 the outcome was “inactive”.
In the case of Cc1ccccc1OCCCCCn1ccnc1, the outcome is reported as “inactive”.
For Cc1nn(-c2ccccc2)c2sc(-c3n[nH]c(=S)o3)cc12, the outcome was “inactive”.
In the case of COc1ccc(OC)c(S(=O)(=O)N2c3cc(F)ccc3CCC2C)c1 (stereo unspecified), the outcome is reported as “inactive”.
For Cc1cccc(Sc2c([N+](=O)[O-])ncn2C)c1, the outcome was “inactive”.
In the case of Clc1ccc(OCCn2ccnc2)c2ccccc12, the outcome is reported as “inactive”.
For Cc1ccc(C(=O)COC(=O)CNS(=O)(=O)c2ccccc2)cc1[N+](=O)[O-], the outcome was “inactive”.
For O=C1/C(=C/c2ccccc2)NC(=S)N1C(c1ccccc1)c1ccccc1, the outcome was “inactive”.
For Cc1cc(C(=O)NNC(=S)NC(=O)/C=C/c2ccccc2Cl)n[nH]1, the outcome was “inactive”.
For CN(c1ccccc1)S(=O)(=O)c1cc(C(=O)Nc2nc3ccccc3[nH]2)ccc1Cl, the outcome was “inactive”.
With COC(=O)CSc1nnc(-c2ccco2)n1Cc1ccco1 the outcome was “inactive”.
With Cc1ccccc1Cn1c(=N)n(CC(=O)c2ccco2)c2ccccc21 the outcome was “inactive”.
With O=C(CN1CCCCC1)Nc1cccc(Br)c1 the outcome was “inactive”.
With NC(=O)c1oc2ccccc2c1NC(=O)CN1CCCCC1 the outcome was “inactive”.
In the case of O=C(CSc1nnc2n(C3CCCCC3)c(=O)c3ccccc3n12)OC1CCCCC1, the outcome is reported as “inactive”.
For OC(COc1ccc2ccccc2c1Br)Cn1ccnc1 (stereo unspecified), the outcome was “inactive”.
In the case of COc1cc(C)ccc1OCCCOc1ccccc1Br, the outcome is reported as “inactive”.
In the case of COc1cccc(NC(=O)Cn2c(=O)n(CCCC(=O)NCc3ccco3)c(=O)c3ccccc32)c1, the outcome is reported as “inactive”.
In the case of Cc1ccc(N(CC(=O)N/N=C/c2ccco2)S(=O)(=O)c2ccccc2)cc1, the outcome is reported as “inactive”.
For CCCc1ccc(C(=O)CCC(=O)O)cc1, the outcome was “inactive”.
In the case of Nc1nonc1-n1nnc(C(=O)N/N=C/c2ccc(Br)cc2)c1CSC1=NCCS1, the outcome is reported as “inactive”.
In the case of Nc1nonc1C(=O)NCCN=Cc1cc(Cc2ccccc2)cc(Br)c1O, the outcome is reported as “inactive”.
In the case of COc1cccc(C=NCCNC(=O)c2nonc2N)c1O, the outcome is reported as “inactive”.
With CC(C)n1cc(C(=O)N2CCCC(N3CCN(c4ccc(F)cc4)CC3)C2)cn1 (stereo unspecified) the outcome was “inactive”.
For O=C(CSc1nc2ccccc2o1)Nc1ccc(N2CCOCC2)c(Cl)c1, the outcome was “inactive”.
In the case of O=C(c1ccccc1)N1CCSC1=S, the outcome is reported as “inactive”.
For CC1(C)CC(=O)C(/C=N/c2ncccc2C(=O)O)=C(O)C1, the outcome was “inactive”.
With CCCCCn1c(N)c(C(=O)NCc2cccs2)c2nc3ccccc3nc21 the outcome was “inactive”.
In the case of O=C(c1ccc2nc(N3CCOCC3)sc2c1)N1CCC(Cc2ccccc2)CC1, the outcome is reported as “inactive”.
For COc1ccc(-c2nnn(CC(=O)N(Cc3ccco3)C(C(=O)NCC3CCCO3)c3ccco3)n2)cc1 (stereo unspecified), the outcome was “inactive”.
In the case of C#CC(=O)N(c1cc(OC)ccc1OC)C(C(=O)NC1CCCC1)c1cccs1 (stereo unspecified), the outcome is reported as “inactive”.
In the case of CCC(C)NC(=O)c1ccccc1NC(=O)C(C)N(c1ccccc1)S(C)(=O)=O (stereo unspecified), the outcome is reported as “inactive”.
For Nc1nc(-c2ccc3c(c2)OCCO3)cs1, the outcome was “inactive”.
For CN(C)c1ccc(Nc2nc(-c3cccnc3)cs2)cc1, the outcome was “inactive”.
With CCn1c2ccccc2c2cc(N)ccc21 the outcome was “inactive”.
In the case of CCc1cccc(NC(=O)Nc2cccs2)c1, the outcome is reported as “inactive”.
For COc1ccc(N=c2cc(-c3ccc(OC)cc3)oc3ccccc23)cc1, the outcome was “inactive”.
With CCCNC(=O)CSc1nnc(C)s1 the outcome was “inactive”.
With Cn1ccnc1C(O)c1ccc(OCc2ccccc2)cc1 (stereo unspecified) the outcome was “inactive”.
For CSc1nnc2c3c4c(sc3nc(-n3nc(C)cc3C)n12)COC(C)(C)C4, the outcome was “inactive”.
With COc1ccc(NC(=O)c2ccc(OC)cc2)cc1 the outcome was “inactive”.
With FC(F)(F)C1=CC(c2ccc(Br)cc2)=NCCN1 the outcome was “inactive”.
For N=c1scc(-c2ccccc2)n1/N=C/c1ccco1, the outcome was “inactive”.
In the case of COc1ccc(-c2nnc(SCCC(=O)O)n2-c2ccccc2)cc1, the outcome is reported as “inactive”.
For O=C(NCCNc1ccc([N+](=O)[O-])cc1C(F)(F)F)c1cccc(F)c1, the outcome was “inactive”.
With Oc1ccc(Br)cc1-c1nc2cnccn2c1NC1CCCCC1 the outcome was “inactive”.
In the case of O=C1CCCc2nc(N3CCN(Cc4ccccc4)CC3)ncc21, the outcome is reported as “inactive”.
In the case of COc1ccccc1CC1(C)NC(=O)N(CC(=O)N2CC(C)OC(C)C2)C1=O (stereo unspecified), the outcome is reported as “inactive”.
With Cc1ccccc1OCCSCc1nc2ccccc2[nH]1 the outcome was “inactive”.
For O=C(Nc1ccc(S(=O)(=O)Nc2nccs2)cc1)c1cc(-c2ccccc2)nc2ccccc12, the outcome was “inactive”.
In the case of CC(CN1CCOCC1)C(=O)c1ccccc1 (stereo unspecified), the outcome is reported as “inactive”.
For Cc1ccc(C(=O)c2ccccc2C(=O)O)c(O)c1, the outcome was “inactive”.
In the case of Cc1cc(C(=O)NCc2cccs2)cs1, the outcome is reported as “inactive”.
In the case of CCCc1cc(N2CCN(c3ccccn3)CC2)n2nc(C)c(-c3ccccc3)c2n1, the outcome is reported as “inactive”.
In the case of COc1ccc(CNc2nc3c(c(=O)[nH]c(=O)n3C)n2CCCc2ccccc2)cc1, the outcome is reported as “inactive”.
For COc1nc(-c2ccccc2)ccc1-c1noc(C)n1, the outcome was “inactive”.
With NCCCCCc1nnc(SCc2ccc(Cl)cc2Cl)o1 the outcome was “inactive”.
In the case of Cc1ccc([N+](=O)[O-])cc1-c1ccc(/C=C(\C#N)c2[nH]nc(N)c2C#N)o1, the outcome is reported as “inactive”.
With CNC(=O)CN(c1ccc(F)cc1)S(=O)(=O)c1cc(C)ccc1OC the outcome was “inactive”.
In the case of CCN1C(=O)N/C(=C/c2ccc(Sc3ccc(C)cc3)o2)C1=O, the outcome is reported as “inactive”.
For O=C(CCCCCNc1nc(=S)[nH]c2ccccc12)NCCc1c[nH]c2ccccc12, the outcome was “inactive”.
With Cc1ccc2nc(NNC(=O)c3ccc(S(=O)(=O)N4CCc5ccccc5C4)cc3)sc2c1 the outcome was “inactive”.
For C=CCNCC#CCOc1ccc(OC)cc1, the outcome was “inactive”.
In the case of Cn1cccc1C(=O)OCc1csc(-c2ccccc2)n1, the outcome is reported as “inactive”.
With Cc1ccc(S(=O)(=O)NCc2ccc(C(=O)N3CCN(c4ccccn4)CC3)cc2)cc1 the outcome was “inactive”.
In the case of O=C(CCCN1Cc2ccccc2C1)c1ccc(F)cc1, the outcome is reported as “inactive”.
For CCOC(=O)N1CCC(NC(=O)CCC(=O)c2ccccc2)CC1, the outcome was “inactive”.
In the case of CN1C(=S)N(c2ccccc2)C(=O)/C1=C/c1ccco1, the outcome is reported as “inactive”.
With Cc1ccc(C(=O)Nc2ccccc2C(N)=O)o1 the outcome was “inactive”.
With COc1cccc(-n2c(SCc3cc(=O)oc4cc(O)c(O)cc34)nc3ccccc3c2=O)c1 the outcome was “inactive”.
With Cc1cccc(-n2c(N)cc(=O)[nH]c2=S)c1 the outcome was “inactive”.
In the case of C/C(=N\NC(=O)c1ccccc1)c1ccc2c(c1)OCO2, the outcome is reported as “inactive”.
With CCOc1ccccc1NS(=O)(=O)c1ccc(Br)s1 the outcome was “inactive”.
With CC(C)NCCCOc1ccc(Cl)cc1Br the outcome was “inactive”.
For O=C(COc1ccc(Br)cc1Cl)NC(=O)NCc1ccccc1, the outcome was “inactive”.
With Clc1ccc(Nc2ccc(NCc3ccccc3)nn2)cc1 the outcome was “inactive”.
In the case of Clc1ccc(OCCCn2ccnc2)c(Br)c1, the outcome is reported as “inactive”.
In the case of Clc1cc(Br)ccc1OCCn1ccnc1, the outcome is reported as “inactive”.
For CCCCNCCCOc1cccc(Cl)c1Cl, the outcome was “inactive”.
